VCAM1 TNFa inh – inhibitors of TNFa-induced VCAM1 expression, primary screen, imaging, HUVEC, TNFa stimulus, immunofluorescence; actives 0.48% (n = 95,000); inhibition, % at 2 µM; HUVEC TNFa-induced VCAM-1 immunofluorescence, high-content imaging;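 active = inhibition above the batch mean plus 3 SD, with images confirmed as a hit by eye, cut at about 37% in these data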;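 also: 0% = TNF-stimulated DMSO wells and 100% = unstimulated control wells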
NFkB transloc pot – enhancers of NFkB p65 translocation in HUVEC – imaging, IL-1B stimulus, high-content imaging, primary screen. activation, % at 2 µM. HUVEC IL-1B NFkB p65 nuclear translocation imaging. actives 0.3% (n = 94,000). AID 819, 2007;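 active = activation above 40%, about the mean plus 3 SD, also judged a hit on visual image review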;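 also: percent activation is computed from the nuclear over cytoplasmic p65 intensity ratio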
IL1B cytotox – cytotoxicity in IL-1B stimulated HUVEC, primary screen, cytotoxicity control for IL-1B NFkB translocation project, imaging, Hoechst nuclear count, IL-1B stimulus | HUVEC cell count loss | cell count reduction, % at 2 µM | actives 0.41% (n = 94,000) | AID 845, 2007;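 active = cell count reduction more than 3 SD above the screen-wide mean, cut at about 70% in these data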;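 also: normalized per plate to untreated control cells as the no-loss baseline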
IL1B NFkB inh – inhibitors of IL-1B driven NFkB p65 nuclear import, primary screen, imaging, HUVEC, IL-1B stimulus, high-content imaging; HUVEC IL-1B NFkB p65 nuclear translocation imaging; inhibition, % at 2 µM; actives 0.43% (n = 94,000); AID 796, 2007;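 active = inhibition above about 30% together with a positive call from visual inspection of the well image, limit read from the data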;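 also: nuclear over cytoplasmic p65 intensity ratio measured by imaging; 0% = IL-1B stimulated DMSO wells and 100% = unstimulated DMSO wells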
HUVEC tox TNFa – cytotoxicity in TNFa-stimulated HUVEC, primary screen, cytotoxicity control for VCAM1 expression modulator project, imaging, Hoechst nuclei count; actives 0.17% (n = 93,000); cell count reduction, % at 2 µM; HUVEC TNFalpha-stimulated, Hoechst cell count;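 active = cell count reduction exceeding the screen mean by over 5 SD, scaled to untreated wells per plate, cut at about 78% in these data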;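 also: cells counted after 24 h of TNF alpha exposure following the 1 h pretreatment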
* hit, by the source's call; ? = inconclusive; · = no result shown. Shown are actives, neighbours in structure and some others; about 1.5% of the full set was active somewhere.

SMILES	VCAM1 TNFa inh	NFkB transloc pot	IL1B cytotox	IL1B NFkB inh	HUVEC tox TNFa
CC(=O)NCCn1c(SCC(=O)NCCC(C)C)nc2ccccc2c1=O	15	-99	2	99*	-9
COC(=O)c1ccc2nc(C)c(C)nc2c1	20	2	4	-2	31
COC(=O)c1ccc(-n2nnnc2SCC(=O)N2CCCCC2)cc1	?	-1	-10	0	100*
c1cnn(-c2nc(N3CCOCC3)nc(N3CCOCC3)n2)c1	-16	-3	-15	3	-13
CNC(=O)CN(c1ccc(OC)cc1)S(=O)(=O)c1ccc(F)cc1	93*	-9	12	9	-6
CC1(C)Cc2c(oc3ncn4ncnc4c23)CO1	?	2	7	-2	97*
N=c1c(-c2nc3ccccc3[nH]2)cc(C(=O)c2cccs2)nn1-c1ccc(Cl)cc1	8	-8	-12	8	-14
COc1ccc(C2=NN(C(C#N)c3ccc(OC)c(OC)c3)C(c3ccccc3)C2)cc1 (configuration not stated)	8	-7	13	7	-16
Cc1cc(NC(=O)CCC(=O)N(Cc2ccco2)C2(C(=O)NC3CCCCC3)CCN(C)CC2)no1	3	-99	87*	99*	-2
Cc1ccc(-c2nn3c(C)nnc3s2)cc1NC(=O)c1cccnc1	1	-3	-11	3	-5
Cc1onc(-c2ccccc2Cl)c1C(=O)Nc1cccc(-c2cn3cccnc3n2)c1	20	-94	85*	94*	-10
O=C(C1CCCCN1S(=O)(=O)c1ccccc1)N1CCCCC1 (configuration not stated)	-22	-52	10	52*	16
Cc1cc(C)nc(SCNC(=O)c2ccccc2)n1	21	21	81*	-21	-27
COC(=O)c1cc(S(=O)(=O)N2CCOCC2)ccc1Sc1ccccc1N	3	-11	8	11	-8
CC1=N/C(=C\c2ccc([N+](=O)[O-])cc2)C(=O)N1c1ccc(Br)c(C)c1	-22	-7	-26	7	-14
O=C(O)C1CCC(N2C(=O)C3CCCCC3C2=O)CC1 (configuration not stated)	78*	11	-18	-11	57
CN1C(=O)C(O)(C2COC(C)(C)CC2=O)c2ccccc21 (configuration not stated)	-12	11	-9	-11	-30
CC(C)CC(OC(=O)c1ccco1)C(=O)NC1CCCCC1 (configuration not stated)	0	29	-34	-29	8
CCCCCC(=O)NC(=S)Nc1ccccc1C(=O)OC	-5	35	6	-35	-2
CCSc1nnc([C@H](Cc2ccccc2)NC(=O)OC(C)(C)C)o1	-18	-8	-177	8	-16
COc1ccccc1NC(=O)C(CCS(C)(=O)=O)N1C(=O)c2ccccc2C1=O (configuration not stated)	3	42*	30	-42	-16
Cn1c(=O)oc2cc(S(=O)(=O)N3CCCC(C(=O)Nc4nccs4)C3)ccc21 (configuration not stated)	19	41*	12	-41	-18
O=C(Nc1nc2c(s1)CCCC2)Oc1ccccc1	15	16	-24	-16	9
O=C(CC1CCCC1)Nc1nnc(C2CC2)s1	8	-6	-5	6	12
CCCCn1nnnc1NCc1cccc(OC)c1OC	6	114*	-7	-114	-13
SMILES	VCAM1 TNFa inh	NFkB transloc pot	IL1B cytotox	IL1B NFkB inh	HUVEC tox TNFa
Cc1cc(C)cc(OCC(=O)Nc2nonc2NC(=O)COc2cc(C)cc(C)c2)c1	78*	-2	7	2	76
CC1CCc2c(sc(NC(=O)C(=O)NCc3ccco3)c2C#N)C1 (configuration not stated)	-2	42*	-64	-42	-16
CCOC(=O)CSC1=C(C#N)C(=O)NC2(CCCCC2)S1	-4	-16	-4	16	-25
COc1ccc(/C=N/OCC(=O)N2CC3(C)CC2CC(C)(C)C3)cc1 (configuration not stated)	5	1	-16	-1	-15
COc1ccc(C(C)=O)cc1CSc1nc2cc(Cl)ccc2o1	7	-9	88*	9	-13
Cc1ccc(Nc2ccccc2)cc1	-17	13	-182	-12	2
CC(C)C(NS(=O)(=O)c1cccs1)C(=O)N1CCc2ccccc2C1 (configuration not stated)	-13	?	-4	-54	-25
Cc1ccc(-c2cc(N)n(-c3ccccc3)n2)cc1	-1	-67	-18	67*	-9
CCOC1=NC(C(=O)O)c2ccccc2/C(=C(/C)Cl)N1 (configuration not stated)	92*	-7	9	7	54
CCN(C(=O)c1cc2ccccc2oc1=O)c1ccccc1	14	-10	4	10	10
O=C(NCCO)c1ccc2[nH]c3c(c2c1)CCCC3	6	2	-33	-2	-26
O=C(c1ccc(Br)cc1)c1cc([N+](=O)[O-])ccc1N1CCCCC1	92*	-9	63	9	63
O=C(Oc1ccc2ccc(=O)oc2c1)N1CCOCC1	90*	22	-7	-22	79*
Cc1nnc(SCC(=O)NCc2ccco2)n1Cc1ccccc1	22	10	-27	-10	-23
Cc1ccc(N2C(=O)CC(n3nc(C)cc3C)C2=O)cc1 (configuration not stated)	-11	16	-11	-16	2
COc1ccc(NC(=O)/C(Cl)=C(/Cl)S(=O)Cc2ccccc2)cn1 (configuration not stated)	88*	-84	14	65*	99*
Cc1[nH]c2ccccc2c1Cc1n[nH]c(=S)n1C	-23	3	51	-3	4
Cc1ccnc(N/C=C(/NC(=O)c2ccccc2)C(=O)N/N=C\c2ccc(F)cc2)n1	14	-56	78*	56*	-12
C/C(N)=C(/C#N)C(=O)COC(=O)CCC1CCCC1	-1	36	-124	-36	-21
CCC(C)[C@@H](NC(=O)OC(C)(C)C)c1nnc(S(=O)(=O)Cc2cccc(C)c2)o1 (some centres not stated)	42*	-2	-24	2	-9
COc1ccc(/C(O)=C2/C(=O)C(=O)N(CCN(C)C)C2c2ccc(OC)c(OC)c2)c(C)c1 (configuration not stated)	·	-39	8	39*	·
O=C(CSc1ncc(-c2ccccc2)nn1)NCc1ccco1	18	10	-6	-10	-14
Cc1cc(C)c(-c2noc(C(=O)OC(C)(C)C)c2C(=O)OC(C)(C)C)c(C)c1	-4	·	·	·	-7
O=C(Cc1c(O)c2ccccc2[nH]c1=O)OC1CCCCC1	2	33	10	-33	-19
S=C(NCc1ccco1)N1CCN(Cc2ccc(Cl)cc2Cl)CC1	-3	11	-6	-11	3
C=CCNc1nc(N2CCCCC2)c(C#N)c2c1CN(Cc1ccccc1)CC2	25	10	-39	-10	-9
CCOC(=O)c1nnn(-c2nonc2N)c1-c1ccccc1	8	42*	1	-42	-26
O=C(O)Cn1cc(C(=O)C2CC2)c2ccccc21	12	19	82*	-19	-5

Assay outcomes deposited in PubChem by Columbia University Molecular Screening Center.
